Out of some 5,500 compounds screened, about 2,000 (36%) were called active. Roughly 18% stayed inconclusive and do not appear here. Rule as the data show it: active = normalized growth mostly below about 0.91 (no sharp cut-off); inconclusive = no clear call, values can overlap the other calls; inactive = mostly above about 0.92. The list shows a part of the results.
Assay: chemical genetic growth profiling, strain panel (AID 1159580);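 also: tested at 20 µM; growth read once vehicle control cultures reached saturation at 30 °C; 1 = growth at the plate median or of vehicle wells; lower values mean less growth of the strain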
Details: growth OD

Measured: normalized growth

NC(Cc1c[nH]c2ccccc12)C(=O)O (configuration not stated)
inactive: S. cerevisiae deletion strains, locus YJR075W, strain HOC1, stronger effect = lower value 1 | S. cerevisiae deletion strains, locus YKL009W, strain mrt4, stronger effect = lower value 1.01 | S. cerevisiae deletion strains, locus YKL068W, stronger effect = lower value 0.99 | S. cerevisiae deletion strains, locus YKL085W, strain MDH1 (second series), stronger effect = lower value 1.02 | S. cerevisiae deletion strains, locus YKL085W, strain MDH1, stronger effect = lower value 1.02 | S. cerevisiae deletion strains, locus YKL160W, strain elf1, stronger effect = lower value 1.02 | S. cerevisiae deletion strains, locus YKL190W, strain CNB1, stronger effect = lower value 0.989 | S. cerevisiae deletion strains, locus YKR001C, strain vps1, stronger effect = lower value 1 | S. cerevisiae deletion strains, locus YKR026C, strain gcn3, stronger effect = lower value 1.02 | S. cerevisiae deletion strains, locus YKR091W, strain srl3, stronger effect = lower value 1.02 | S. cerevisiae deletion strains, locus YLL001W, strain dnm1, stronger effect = lower value 1.02 | S. cerevisiae deletion strains, locus YLL026W, stronger effect = lower value 1.02 | S. cerevisiae deletion strains, locus YLL041C, strain sdh2, stronger effect = lower value 1.01 | S. cerevisiae deletion strains, locus YLR027C, strain aat2, stronger effect = lower value 1.01 | S. cerevisiae deletion strains, locus YLR039C, strain RIC1, stronger effect = lower value 0.991 | S. cerevisiae deletion strains, locus YLR058C, strain SHM2, stronger effect = lower value 0.975 | S. cerevisiae deletion strains, locus YLR102C, strain apc9, stronger effect = lower value 0.992 | S. cerevisiae deletion strains, locus YLR113W, strain HOG1, stronger effect = lower value 0.969 | S. cerevisiae deletion strains, locus YLR221C, strain rsa3, stronger effect = lower value 1.01 | S. cerevisiae deletion strains, locus YLR258W, strain gsy2, stronger effect = lower value 1.01 | S. cerevisiae deletion strains, locus YLR262C, strain YPT6 (second series), stronger effect = lower value 1.03 | S. cerevisiae deletion strains, locus YLR262C, strain YPT6, stronger effect = lower value 0.962 | S. cerevisiae deletion strains, locus YLR268W, strain sec22, stronger effect = lower value 1.02 | S. cerevisiae deletion strains, locus YLR320W, strain mms22, stronger effect = lower value 0.995 | S. cerevisiae deletion strains, locus YLR330W, strain CHS5, stronger effect = lower value 0.99 | S. cerevisiae deletion strains, locus YLR342W, strain FKS1 (second series), stronger effect = lower value 1.03 | S. cerevisiae deletion strains, locus YLR342W, strain FKS1, stronger effect = lower value 1.02 | S. cerevisiae deletion strains, locus YLR357W, strain rsc2, stronger effect = lower value 1.04 | S. cerevisiae deletion strains, locus YLR370C, strain arc18, stronger effect = lower value 1.02 | S. cerevisiae deletion strains, locus YLR371W, strain rom2, stronger effect = lower value 0.991 | S. cerevisiae deletion strains, locus YLR384C, strain iki3, stronger effect = lower value 1.02 | S. cerevisiae deletion strains, locus YLR418C, strain cdc73, stronger effect = lower value 1.04 | S. cerevisiae deletion strains, locus YML016C, strain PPZ1, stronger effect = lower value 0.989 | S. cerevisiae deletion strains, locus YML032C, strain rad52, stronger effect = lower value 0.992 | S. cerevisiae deletion strains, locus YML120C, strain ndi1, stronger effect = lower value 1.01 | S. cerevisiae deletion strains, locus YML124C, strain tub3, stronger effect = lower value 0.997 | S. cerevisiae deletion strains, locus YMR058W, strain fet3, stronger effect = lower value 1.02 | S. cerevisiae deletion strains, locus YMR078C, strain ctf18, stronger effect = lower value 0.979 | S. cerevisiae deletion strains, locus YMR125W, strain sto1, stronger effect = lower value 1.03 | S. cerevisiae deletion strains, locus YMR129W, stronger effect = lower value 1.02 | S. cerevisiae deletion strains, locus YMR205C, strain PFK2, stronger effect = lower value 1.03 | S. cerevisiae deletion strains, locus YMR223W, strain ubp8, stronger effect = lower value 1 | S. cerevisiae deletion strains, locus YMR231W, strain pep5, stronger effect = lower value 1.02 | S. cerevisiae deletion strains, locus YMR263W, strain SAP30, stronger effect = lower value 0.983 | S. cerevisiae deletion strains, locus YMR307W, strain GAS1, stronger effect = lower value 1.08 | S. cerevisiae deletion strains, locus YNL067W, strain RPL9B, stronger effect = lower value 0.992 | S. cerevisiae deletion strains, locus YNL071W, strain lat1, stronger effect = lower value 1.02 | S. cerevisiae deletion strains, locus YNL128W, strain TEP1, stronger effect = lower value 0.975 | S. cerevisiae deletion strains, locus YNL153C, strain GIM3, stronger effect = lower value 0.992 | S. cerevisiae deletion strains, locus YNL183C, strain NPR1, stronger effect = lower value 0.941 | S. cerevisiae deletion strains, locus YNL209W, strain ssb2, stronger effect = lower value 1.03 | S. cerevisiae deletion strains, locus YNL233W, strain BNI4, stronger effect = lower value 0.999 | S. cerevisiae deletion strains, locus YNL248C, strain rpa49, stronger effect = lower value 1.02 | S. cerevisiae deletion strains, locus YNL250W, strain rad50, stronger effect = lower value 0.975 | S. cerevisiae deletion strains, locus YNL271C, strain bni1, stronger effect = lower value 1.01 | S. cerevisiae deletion strains, locus YNL298W, strain CLA4, stronger effect = lower value 0.995 | S. cerevisiae deletion strains, locus YNL307C, strain MCK1, stronger effect = lower value 0.991 | S. cerevisiae deletion strains, locus YNL322C, strain KRE1 (second series), stronger effect = lower value 1.02 | S. cerevisiae deletion strains, locus YNL322C, strain KRE1, stronger effect = lower value 0.989 | S. cerevisiae deletion strains, locus YNR049C, strain mso1, stronger effect = lower value 1.02 | S. cerevisiae deletion strains, locus YNR052C, strain pop2, stronger effect = lower value 0.991 | S. cerevisiae deletion strains, locus YOL006C, strain TOP1, stronger effect = lower value 1.03 | S. cerevisiae deletion strains, locus YOL012C, strain htz1 2.02 | S. cerevisiae deletion strains, locus YOL147C, strain pex11, stronger effect = lower value 0.998 | S. cerevisiae deletion strains, locus YOR001W, strain rrp6, stronger effect = lower value 0.992 | S. cerevisiae deletion strains, locus YOR061W, strain CKA2, stronger effect = lower value 0.973 | S. cerevisiae deletion strains, locus YOR069W, strain VPS5, stronger effect = lower value 0.991 | S. cerevisiae deletion strains, locus YOR070C, strain gyp1, stronger effect = lower value 1.02 | S. cerevisiae deletion strains, locus YOR080W, strain dia2, stronger effect = lower value 1.02 | S. cerevisiae deletion strains, locus YOR083W, strain WHI5, stronger effect = lower value 1.01 | S. cerevisiae deletion strains, locus YOR106W, strain vam3, stronger effect = lower value 1 | S. cerevisiae deletion strains, locus YOR136W, strain idh2, stronger effect = lower value 0.992 | S. cerevisiae deletion strains, locus YOR144C, strain elg1, stronger effect = lower value 1 | S. cerevisiae deletion strains, locus YOR184W, strain ser1, stronger effect = lower value 1 | S. cerevisiae deletion strains, locus YOR231W, strain MKK1, stronger effect = lower value 0.946 | S. cerevisiae deletion strains, locus YOR265W, strain rbl2, stronger effect = lower value 1.01 | S. cerevisiae deletion strains, locus YOR270C, strain vph1, stronger effect = lower value 1.04 | S. cerevisiae deletion strains, locus YOR290C, strain snf2, stronger effect = lower value 1.01 | S. cerevisiae deletion strains, locus YOR316C, strain cot1, stronger effect = lower value 0.981 | S. cerevisiae deletion strains, locus YPL051W, strain arl3, stronger effect = lower value 1.01 | S. cerevisiae deletion strains, locus YPL055C, strain LGE1, stronger effect = lower value 0.981 | S. cerevisiae deletion strains, locus YPL078C, strain atp4, stronger effect = lower value 1.01 | S. cerevisiae deletion strains, locus YPL106C, strain sse1, stronger effect = lower value 1.02 | S. cerevisiae deletion strains, locus YPL240C, strain hsp82, stronger effect = lower value 1.02 | S. cerevisiae deletion strains, locus YPL241C, strain CIN2, stronger effect = lower value 0.995 | S. cerevisiae deletion strains, locus YPL256C, strain CLN2, stronger effect = lower value 0.963 | S. cerevisiae deletion strains, locus YPR119W, strain clb2, stronger effect = lower value 0.996 | S. cerevisiae deletion strains, locus YPR141C, strain kar3, stronger effect = lower value 0.985 | S. cerevisiae deletion strains, locus YPR163C, strain tif3, stronger effect = lower value 0.998 | S. cerevisiae deletion strains, locus YPR167C, strain met16, stronger effect = lower value 1 | S. cerevisiae deletion strains, strain wtn01, stronger effect = lower value 0.984 | S. cerevisiae strains, strain wild type, stronger effect = lower value 0.997
